Five molecules from PubChem BioAssay can be followed below.

The nature of test [1]: small molecules captured by biotinylated probe aFSTL3 – biochemical, small-molecule microarray, fluorescence 635/667, stem cell growth factor project, primary screen (AID 1064).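 Further: measures binding of the biotinylated anti-FSTL3 antibody to printed compounds.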 The following applies: higher = more signal.
A short description of test [2]: binders from COS7 lysate, DM2A8 probe, primary screen, torsin A project, cell lysate, small-molecule microarray, fluorescence 635/667 (AID 1065). The following applies: higher = more signal, COS7 lysate expressing mutant human TOR1A.
The nature of test [3]: small molecules captured by biotinylated probe aFGF2 – biochemical, small-molecule microarray, fluorescence 635/667, stem cell growth factor project, primary screen (AID 1067).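 Further: measures binding of biotinylated aFGF2 protein to printed compounds on slides; z-score merges feature fluorescence and signal-to-noise across triplicate slides.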 Particulars: higher = more signal.
Test [4] is described as follows: small molecules captured by biotinylated probe aFGF10 – biochemical, small-molecule microarray, fluorescence 635/667, stem cell growth factor project, primary screen (AID 1071).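 Further: score merges 667 nm spot intensity and signal to noise from triplicate slides.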 Particulars: higher = more signal.
Test [5] has as its target Neurogenic locus notch homolog protein 2 (Homo sapiens) (UniProt Q04721). Put plainly: small molecules binding Notch2 protein – biochemical, small-molecule microarray, 635 nm fluorescence, stem cell growth factors, primary screen (AID 1073). The following applies: higher = more signal.
Test [6] has as its target Pro-neuregulin-1, membrane-bound isoform (Homo sapiens) (UniProt Q02297). Put plainly: small molecules binding neuregulin-1 protein – biochemical, small-molecule microarray, fluorescence 635/667, psychiatric disease protein project, primary screen (AID 1075).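 Further: score combines 667 nm spot fluorescence with signal to noise.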 Particulars: NRG1 binding, 635 nm fluorescence, higher = more signal.
Test [7] deals with Neuregulin-1 EGF-like domain. Put plainly: small molecules binding NRG1 EGF domain – biochemical, small-molecule microarray, 635 nm fluorescence, primary screen (AID 1081).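 Further: binding of the protein to compounds printed on small-molecule microarray slides.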 The following applies: higher = more signal.
A short description of test [8]: FRG1 expression reporter modulators in myotubes – cell-based, C2C12 myotubes, firefly/Renilla luciferase, luminescence, FRG1 inhibition for FSHD, primary screen (AID 1084). Particulars: FRG1 promoter luciferase, higher = more signal, called active from +8 up or from −8 down.
Test [9] is described as follows: small molecules captured by biotinylated probe aFST – biochemical, small-molecule microarray, fluorescence 635/667, stem cell growth factor project, primary screen (AID 1086).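 Further: score merges 667 nm fluorescence with signal-to-noise of each printed compound spot.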 The following applies: higher = more signal.
Test [10] in a line: binders of probe aHhip on microarray, primary screen, stem cell growth factor project, biochemical, small-molecule microarray, fluorescence 635/667 (AID 1087).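 Further: score merges spot fluorescence at 667nm with spot signal to noise ratio.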 Particulars: higher = more signal.
For test [11], the system named is PRMT1 (protein arginine N-methyltransferase 1). Put plainly: small molecules binding arginine methyltransferase PRMT1 – biochemical, small-molecule microarray, 635 nm fluorescence, primary screen (AID 1088).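 Further: binding of Prmt1 protein to compounds spotted on small-molecule microarray slides.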 Particulars: higher = more signal.
A short description of test [12]: growth effects on S. cerevisiae YJM789 – YJM789 clinical isolate, OD600, 24 h, basal, primary screen (AID 1089).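 Further: growth of clinical yeast isolate S. cerevisiae YJM 789 seeded 1000 cells per well; test concentration not given here.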 The following applies: higher = more signal, called active from +8 up or from −8 down.
The nature of test [13]: S. pombe growth modifiers, basal conditions – strain 972, OD600, 24 h, no modulator, primary screen (AID 1090).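 Further: basal condition with compound alone and no growth modifier present; test concentration not given here.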 Particulars: S. pombe 972 growth, higher = more signal, called active from +8 up or from −8 down.
The nature of test [14]: budding yeast growth modifiers under rapamycin – strain BY4716, OD600, 96 h, primary screen (AID 1091). Further: test concentration not given here. The following applies: S. cerevisiae BY4716 + rapamycin, higher = more signal, called active from +8 up or from −8 down.
For test [15], the target named is Torsin-1A-interacting protein 2 (Homo sapiens) (UniProt Q8NFQ8). Briefly: small molecules binding lysate-expressed LULL1 – cell lysate, human LULL1 lysate, 635/667 nm fluorescence, primary screen (AID 1092).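 Further: probe is lysate of COS7 cells overexpressing human LULL1; score merges per-feature 667 nm fluorescence with signal-to-noise.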 The following applies: small-molecule microarray, hLULL1 lysate binding, 635 nm fluorescence; higher = more signal.
Test [16] can be described thus: optical density change of DRC41 E. coli – strain DRC41, OD650, 24 h, E. coli filamentation project, primary screen (AID 1093).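 Further: MC1000 strain lacking acrAB efflux and sulA so SOS filamentation is blocked; test concentration not given here.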 Particulars: E. coli DRC41 growth, higher = more signal, called active from +8 up or from −8 down.
The nature of test [17]: probe aLefty2 binding to arrayed compounds – biochemical, biotinylated probe, 635/667 nm fluorescence, primary screen (AID 1094).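 Further: score merges spot fluorescence near 667 nm with spot signal-to-noise ratio.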 The following applies: small-molecule microarray, higher = more signal.
In test [18] the test system is Noggin (protein binding on small-molecule microarray). Put plainly: small molecules binding Noggin protein – biochemical, 635/667 nm fluorescence, primary screen (AID 1095).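 Further: score merges 667 nm feature fluorescence with signal to noise over triplicate slides.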 The following applies: 635 nm fluorescence, higher = more signal.
Test [19] has as its target Neurogenic locus notch homolog protein 3 (Homo sapiens) (UniProt Q9UM47). Put plainly: small molecules binding NOTCH3 protein – biochemical, 635/667 nm fluorescence, primary screen (AID 1096). The following applies: small-molecule microarray, 635 nm fluorescence, higher = more signal.
Test [20] in a line: probe aEGFR binding to arrayed compounds – biochemical, biotinylated probe, 635/667 nm fluorescence, primary screen (AID 1097).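 Further: probe is a biotinylated anti-EGFR antibody binding compounds printed on slides; score combines fluorescence near 667 nm and signal to noise of each spot.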 The following applies: small-molecule microarray, higher = more signal.

The source made the active and inactive calls.

Chain of Neurogenic locus notch homolog protein 2 (Homo sapiens) (Q04721 whole entry, looked up, canonical isoform): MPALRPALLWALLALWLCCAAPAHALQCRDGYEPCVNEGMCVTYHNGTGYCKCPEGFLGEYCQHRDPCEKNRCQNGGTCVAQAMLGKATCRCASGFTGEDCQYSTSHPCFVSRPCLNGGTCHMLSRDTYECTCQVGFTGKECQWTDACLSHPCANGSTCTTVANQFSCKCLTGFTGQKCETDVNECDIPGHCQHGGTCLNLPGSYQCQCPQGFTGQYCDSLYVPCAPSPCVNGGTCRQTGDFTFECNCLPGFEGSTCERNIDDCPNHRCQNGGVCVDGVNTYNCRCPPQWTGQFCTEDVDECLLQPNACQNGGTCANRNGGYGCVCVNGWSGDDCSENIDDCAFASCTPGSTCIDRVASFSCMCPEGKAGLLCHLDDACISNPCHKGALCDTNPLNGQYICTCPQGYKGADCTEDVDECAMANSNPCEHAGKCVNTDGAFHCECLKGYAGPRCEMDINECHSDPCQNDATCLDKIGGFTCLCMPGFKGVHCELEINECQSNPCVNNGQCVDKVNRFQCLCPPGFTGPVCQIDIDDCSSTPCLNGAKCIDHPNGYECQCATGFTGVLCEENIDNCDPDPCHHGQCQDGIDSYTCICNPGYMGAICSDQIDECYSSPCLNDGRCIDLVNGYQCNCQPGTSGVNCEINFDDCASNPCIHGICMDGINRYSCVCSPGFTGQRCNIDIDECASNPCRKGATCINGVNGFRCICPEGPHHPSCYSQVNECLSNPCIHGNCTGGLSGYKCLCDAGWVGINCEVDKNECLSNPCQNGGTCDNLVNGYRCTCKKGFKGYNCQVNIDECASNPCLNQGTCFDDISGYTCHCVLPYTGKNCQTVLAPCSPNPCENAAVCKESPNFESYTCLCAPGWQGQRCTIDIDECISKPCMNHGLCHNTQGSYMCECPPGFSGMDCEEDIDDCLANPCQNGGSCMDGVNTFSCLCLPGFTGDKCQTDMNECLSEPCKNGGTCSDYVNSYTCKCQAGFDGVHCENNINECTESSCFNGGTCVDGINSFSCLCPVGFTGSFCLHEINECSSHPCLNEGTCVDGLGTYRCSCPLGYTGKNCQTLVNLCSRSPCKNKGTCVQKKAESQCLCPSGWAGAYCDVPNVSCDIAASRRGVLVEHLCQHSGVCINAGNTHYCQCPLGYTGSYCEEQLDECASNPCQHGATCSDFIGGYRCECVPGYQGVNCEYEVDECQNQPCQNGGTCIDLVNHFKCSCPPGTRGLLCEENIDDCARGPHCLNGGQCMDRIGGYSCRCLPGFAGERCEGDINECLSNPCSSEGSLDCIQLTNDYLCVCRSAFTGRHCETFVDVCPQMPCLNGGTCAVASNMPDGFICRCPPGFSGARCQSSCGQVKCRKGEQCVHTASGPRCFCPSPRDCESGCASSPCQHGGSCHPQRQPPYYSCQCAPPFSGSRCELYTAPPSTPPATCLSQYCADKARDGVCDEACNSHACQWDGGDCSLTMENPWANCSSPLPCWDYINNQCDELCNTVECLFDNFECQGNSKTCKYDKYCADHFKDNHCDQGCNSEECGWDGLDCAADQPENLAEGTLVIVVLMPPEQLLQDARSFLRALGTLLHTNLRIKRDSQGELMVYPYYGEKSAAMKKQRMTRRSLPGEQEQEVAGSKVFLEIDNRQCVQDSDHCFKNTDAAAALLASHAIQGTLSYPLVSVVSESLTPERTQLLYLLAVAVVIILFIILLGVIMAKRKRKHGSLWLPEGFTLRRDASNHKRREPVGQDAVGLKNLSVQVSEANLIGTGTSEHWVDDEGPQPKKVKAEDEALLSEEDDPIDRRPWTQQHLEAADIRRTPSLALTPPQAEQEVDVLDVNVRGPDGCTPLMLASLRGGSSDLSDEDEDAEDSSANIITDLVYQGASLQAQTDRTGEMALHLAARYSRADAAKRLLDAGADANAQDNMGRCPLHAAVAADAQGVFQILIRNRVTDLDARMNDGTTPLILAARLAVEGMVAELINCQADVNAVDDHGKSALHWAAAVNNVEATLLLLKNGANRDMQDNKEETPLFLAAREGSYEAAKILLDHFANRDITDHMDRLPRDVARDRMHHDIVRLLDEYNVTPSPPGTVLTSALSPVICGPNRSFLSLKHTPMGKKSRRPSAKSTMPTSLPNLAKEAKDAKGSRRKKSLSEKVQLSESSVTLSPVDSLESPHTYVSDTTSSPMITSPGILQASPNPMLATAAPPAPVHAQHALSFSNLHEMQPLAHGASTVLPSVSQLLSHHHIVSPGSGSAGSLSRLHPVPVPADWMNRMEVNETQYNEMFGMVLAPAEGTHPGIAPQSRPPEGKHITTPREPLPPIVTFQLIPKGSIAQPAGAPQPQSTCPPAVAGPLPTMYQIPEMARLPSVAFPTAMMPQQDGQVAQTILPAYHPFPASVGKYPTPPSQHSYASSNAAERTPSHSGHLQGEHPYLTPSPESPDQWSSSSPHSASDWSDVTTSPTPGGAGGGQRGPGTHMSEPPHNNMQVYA
Chain of Pro-neuregulin-1, membrane-bound isoform (Homo sapiens) (Q02297 whole entry, looked up, the tested form may be a part, canonical isoform): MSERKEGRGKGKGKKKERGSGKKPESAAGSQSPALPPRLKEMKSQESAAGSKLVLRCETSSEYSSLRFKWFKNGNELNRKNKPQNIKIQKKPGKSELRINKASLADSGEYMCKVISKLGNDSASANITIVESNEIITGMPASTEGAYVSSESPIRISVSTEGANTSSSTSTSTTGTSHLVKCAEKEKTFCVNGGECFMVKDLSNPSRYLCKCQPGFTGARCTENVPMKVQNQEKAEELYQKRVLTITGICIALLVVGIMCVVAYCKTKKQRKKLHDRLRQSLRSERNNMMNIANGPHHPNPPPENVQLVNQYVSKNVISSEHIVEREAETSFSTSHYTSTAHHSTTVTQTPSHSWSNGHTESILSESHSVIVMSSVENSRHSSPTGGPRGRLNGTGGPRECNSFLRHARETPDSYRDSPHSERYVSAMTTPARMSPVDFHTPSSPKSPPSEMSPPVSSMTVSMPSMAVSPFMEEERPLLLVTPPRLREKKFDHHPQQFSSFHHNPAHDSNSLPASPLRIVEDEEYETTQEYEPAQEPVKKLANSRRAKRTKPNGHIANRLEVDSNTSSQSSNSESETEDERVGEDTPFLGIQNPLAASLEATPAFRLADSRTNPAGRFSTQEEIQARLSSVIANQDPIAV
Chain of Torsin-1A-interacting protein 2 (Homo sapiens) (Q8NFQ8 whole entry, looked up): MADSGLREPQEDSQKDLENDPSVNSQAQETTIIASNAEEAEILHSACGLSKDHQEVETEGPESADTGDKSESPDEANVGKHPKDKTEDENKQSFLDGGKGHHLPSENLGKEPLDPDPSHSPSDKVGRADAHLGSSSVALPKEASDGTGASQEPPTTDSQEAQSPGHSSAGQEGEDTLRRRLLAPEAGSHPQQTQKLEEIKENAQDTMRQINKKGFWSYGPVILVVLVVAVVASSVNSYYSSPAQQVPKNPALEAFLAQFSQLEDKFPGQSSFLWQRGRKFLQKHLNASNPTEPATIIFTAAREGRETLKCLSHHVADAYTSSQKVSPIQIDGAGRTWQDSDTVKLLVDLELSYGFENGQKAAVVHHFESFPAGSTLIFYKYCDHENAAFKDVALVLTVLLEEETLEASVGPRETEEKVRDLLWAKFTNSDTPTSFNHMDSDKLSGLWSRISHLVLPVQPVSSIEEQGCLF

Turning to `CCOC(=O)C[C@H]1[C@H](OC(=O)c2ccc(C(=O)c3ccccc3)cc2)[C@@H](NC(=O)CC(C)C)c2cc(OCCCO)ccc2N1C(=O)c1ccc2ccccc2n1`, the composite z-score in [1] is -0.538; in test [2], 0.154; in test [3], -0.0715; in test [4] it was 0.86; in [5] it was 1.28; in [6], 0.621. For the same molecule, the composite z-score in [7] was 1.22; in test [9], 0.334; in [10], -0.137; in test [11], 1.48; in test [15], 1.99; in [17], 0.106. Besides, the composite z-score is 0.693 in test [18], 1.13 in [19] and -0.0565 in test [20]. Also, the z-score in test [8] was -0.291 (inactive); in test [12] it was 1.09 (inactive); in [13] it was 0.606 (inactive); in [14] it was 0.607 (inactive); in test [16], 0.995 (inactive).
Consider `O=C1C2C=CC(C(O)Cc3ccccc3)N(n3cnnc3)C2C(=O)N1Cc1ccccc1` (stereo not given), for which the composite z-score is 0.442 in [1]; -0.0532 in test [2]; 0.038 in test [3]; 0.426 in test [4]; 1.43 in test [5]; 0.489 in [6]. Moreover, the composite z-score in [7] is 0.984; in [9] it was 0.307; in test [10] it was -0.186; in test [11], 0.411; in test [15], 2.93; in test [17] it was 0.0906. Also, the composite z-score in [18] was -0.785; in test [19] it was 0.153; in [20], -0.0592. Besides, the z-score in test [8] is 0.793 (inactive); in [12], -0.112 (inactive); in test [13], 0.116 (inactive); in test [14], 0.343 (inactive); in test [16] it was -1.25 (inactive).
With `CCC(CC)C(O)C1C=CC2C(=O)NC(=O)C2N1Nc1ccccn1` (stereo not given), the composite z-score in test [1] is -0.164; in test [2] it was 0.247; in [3] it was 0.0119; in test [4], 0.368; in test [5] it was 0.795; in test [6], 0.675. The composite z-score in test [7] is 1.12; in test [9], 0.305; in [10] it was 0.0139; in test [11], -0.26; in test [15] it was 1.35; in test [17], 0.0744. For the same molecule, the composite z-score in [18] was -0.441; in [19], -0.412; in test [20], 0.148. In addition, the z-score is 0.32 (inactive) in [8]; 0.188 (inactive) in test [12]; 1.22 (inactive) in test [13]; 0.315 (inactive) in [14]; -0.691 (inactive) in test [16].
With `CN(C)CCCC[C@@H]1NC(=O)[C@H]2C[C@@H](C(=O)NCCCCCCN)[C@@H](c3ccc(O)cc3)N2C1=O`, the composite z-score in test [1] amounted to 1.89; in test [2], 1.03; in test [3], 0.128; in [4], 0.935; in test [5] it was 1.37; in [6], 1.79. For the same molecule, the composite z-score worked out at 1.1 in test [7]; 1.52 in test [9]; 1.09 in test [10]; 1.57 in [11]; 3.08 in test [15]; 1.14 in test [17]. The composite z-score worked out at 1.84 in test [18], 1.15 in test [19] and 0.566 in [20]. The z-score in test [8] is 0.511 (inactive); in test [12] it was 0.307 (inactive); in test [13], -0.235 (inactive); in [14], -0.447 (inactive); in [16], 0.278 (inactive).
With `O=C1C2C=CC(C(O)CCc3ccccc3)N(Nc3ccccc3F)C2C(=O)N1c1ccccc1` (stereo not given), the composite z-score in [1] is -0.114; in test [2], 0.203; in test [3], 0.179; in test [4] it was 0.763; in test [5], 1.68; in test [6], 0.572. Besides, the composite z-score is 1.15 in test [7]; 1.16 in [9]; -0.191 in [10]; 1.49 in [11]; 3.28 in test [15]; 0.183 in test [17]. In addition, the composite z-score in test [18] worked out at 0.279; in test [19] it was 1.08; in [20] it was 0.0059. Also, the z-score in test [8] is 0.957 (inactive); in test [12], -0.566 (inactive); in test [13], 0.624 (inactive); in test [14], -0.378 (inactive); in test [16], -0.0741 (inactive).
